Active and inactive are the calls of the source. Unless noted, calls follow the shape of the dose curve; as a rule, active = well fitted curve in the direction sought with a large enough effect in the repeat runs; inconclusive = weak or mixed curves; inactive = flat fitted curve, though single readings scatter.
Experiments:
[1] = qHTS assay to test for compound auto fluorescence at 535 nm (green) in HEK293 cells (AID 720680)
[2] = qHTS assay to test for compound auto fluorescence at 460 nm (blue) in HEK293 cell free culture (AID 720681)
Procedure, shortened: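 Compounds were added to cell-free DMEM with 10% FBS and fluorescence read directly. The blue channel used 405 nm excitation and 460 nm emission, with triamterene as the reference fluorophore.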

[3] = qHTS assay to test for compound auto fluorescence at 535 nm (green) in HEK293 cell free culture (AID 720682)
Procedure, shortened: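 Using fluorescein as calibrant, autofluorescence was quantified at 485/535 nm in cell-free DMEM containing 10% FBS after pintool addition of compound or vehicle.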

[4] = qHTS assay to test for compound auto fluorescence at 590 nm (red) in HEK293 cell free culture (AID 720683)
Procedure, shortened: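 Cell-free wells of DMEM with 10% FBS received compound, and intrinsic fluorescence was read at excitation/emission 540/590 nm. Values expressed as equivalence to Rose Bengal sodium.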

[5] = qHTS assay to test for compound auto fluorescence at 590 nm (red) in HepG2 cell free culture (AID 720684)
Procedure, shortened: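 Auto fluorescence equivalency versus Rose Bengal sodium, red channel Ex/Em 540/590 nm; compounds in cell-free MEM/10% FBS; DMSO vehicle control.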

[6] = qHTS assay to test for compound auto fluorescence at 460 nm (blue) in HepG2 cell free culture (AID 720685)
Procedure, shortened: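 Cell-free plates of MEM plus 10% FBS received 23 nL compound or DMSO vehicle; blue-channel (405/460 nm) intensity scored against triamterene as reference fluorophore.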

[7] = qHTS assay to test for compound auto fluorescence at 460 nm (blue) in HepG2 cells (AID 720687)
Procedure, shortened: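 HepG2 cells in MEM with 10% FBS, attached overnight at 37 C, were exposed to compound or DMSO for 1 hr at 37 C, 5% CO2. Blue fluorescence was read at 405/460 nm, with triamterene as reference fluorophore.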

[8] = biological target: Glucocorticoid receptor (Homo sapiens) (UniProt P04150); experiment: qHTS assay to identify small molecule agonists of the glucocorticoid receptor (GR) signaling pathway (AID 720691; active = well fitted activation curve with a large enough effect in the signal ratio in the repeat runs, not every such curve was filed as active; inconclusive = weak or mixed curves, or effect the other way; inactive = no such curve, though single readings can be large or run the other way; the % refers to the signal ratio; also: potency is read from the fitted curve at half-maximal effect)
Glucocorticoid receptor (Homo sapiens), sequence (P04150 whole entry, looked up): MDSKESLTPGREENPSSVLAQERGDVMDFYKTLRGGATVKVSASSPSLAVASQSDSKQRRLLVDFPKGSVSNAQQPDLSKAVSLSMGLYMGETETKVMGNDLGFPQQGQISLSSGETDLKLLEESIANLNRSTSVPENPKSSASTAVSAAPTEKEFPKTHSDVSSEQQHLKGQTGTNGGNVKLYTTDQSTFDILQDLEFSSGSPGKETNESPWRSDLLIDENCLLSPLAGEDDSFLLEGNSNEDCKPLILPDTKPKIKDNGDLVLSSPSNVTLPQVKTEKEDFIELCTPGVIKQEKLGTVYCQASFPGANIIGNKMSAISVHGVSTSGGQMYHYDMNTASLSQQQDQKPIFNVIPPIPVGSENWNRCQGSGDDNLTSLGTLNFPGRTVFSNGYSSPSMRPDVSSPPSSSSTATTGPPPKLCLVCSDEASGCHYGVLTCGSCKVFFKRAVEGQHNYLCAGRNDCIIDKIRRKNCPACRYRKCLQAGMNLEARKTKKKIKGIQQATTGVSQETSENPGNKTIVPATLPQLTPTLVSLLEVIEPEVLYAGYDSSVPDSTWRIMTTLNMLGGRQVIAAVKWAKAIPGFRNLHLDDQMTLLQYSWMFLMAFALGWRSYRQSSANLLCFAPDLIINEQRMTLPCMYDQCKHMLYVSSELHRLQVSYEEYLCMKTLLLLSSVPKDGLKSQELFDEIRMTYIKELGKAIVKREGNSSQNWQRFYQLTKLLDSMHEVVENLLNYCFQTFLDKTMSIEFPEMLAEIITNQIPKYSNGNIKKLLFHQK
Procedure, shortened: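 Measures GR pathway activation through a GRE-beta-lactamase reporter stably integrated in HeLa cells, with 18 h compound treatment at 37 C and fluorescence detection using a FRET substrate.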

[9] = biological target: Glucocorticoid receptor (Homo sapiens) (UniProt P04150); experiment: qHTS assay to identify small molecule antagonists of the glucocorticoid receptor (GR) signaling pathway (AID 720692; active = well fitted inhibition curve with a large enough effect in the signal ratio in the repeat runs, not every such curve was filed as active; inconclusive = weak or mixed curves, or effect the other way; inactive = no such curve, though single readings can be large or run the other way; the % refers to the signal ratio)
Procedure, shortened: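 Tox21 10K library screened in concentration-response for blockade of dexamethasone (5 nM final)-induced GRE-bla reporter activity in HeLa cells; 18 h treatment, fluorescence read.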

[10] = qHTS assay to test for compound auto fluorescence at 535 nm (green) in HepG2 cell free culture (AID 720686)
% is scaled to controls: 0 for no effect and ±100 for the full control effect.

CC(=O)OCCCc1ccccc1
inactive: outcome [1] | outcome [2] | outcome [3] | outcome [4] | outcome [5] | outcome [6] | outcome [7]

Nc1ccc(/C=C/c2ccc(N)cc2S(=O)(=O)O)c(S(=O)(=O)O)c1
inactive: outcome [1] | outcome [2] | outcome [3] | outcome [4] | outcome [5] | outcome [6] | outcome [7] | Potency [8]

CNC(=O)C(c1ccccc1)c1ccccc1
inactive: outcome [1] | outcome [2] | outcome [3] | outcome [4] | outcome [5] | outcome [6] | outcome [7] | Potency [8] | outcome [9]

CCCCC/C=C/CC(=O)OC
inactive: outcome [1] | outcome [2] | outcome [3] | outcome [4] | outcome [5] | outcome [6] | outcome [7] | Potency [8] | outcome [9]

COc1ccc(OC)c(NC(=O)CC(C)=O)c1
inactive: outcome [1] | outcome [2] | outcome [3] | outcome [4] | outcome [5] | outcome [10]

CCOc1ccc(NC(=O)OC(C)C)cc1OCC
inactive: outcome [1] | outcome [2] | outcome [3] | outcome [4] | outcome [5] | outcome [6] | Potency [8] | outcome [9]

CCC1COC(=O)O1 (stereo unspecified)
inactive: outcome [1] | outcome [2] | outcome [3] | outcome [4] | outcome [5] | outcome [6] | outcome [7] | Potency [8]

CCNC(=O)/C=C/c1cccc(Br)c1
inactive: outcome [1] | outcome [2] | outcome [3] | outcome [4] | outcome [5] | outcome [6] | outcome [7] | Potency [8]

CC(=O)N(CC(O)CO)c1c(I)c(C(=O)NCC(O)CO)c(I)c(C(=O)NCC(O)CO)c1I (stereo unspecified)
inactive: outcome [1] | outcome [2] | outcome [3] | outcome [4] | outcome [5] | outcome [6] | outcome [7]

Oc1ccccc1Cc1ccccc1O
inactive: outcome [1] | outcome [2] | outcome [3] | outcome [4] | outcome [5] | outcome [6] | Potency [8] | outcome [9]

Cc1ncc([N+](=O)[O-])n1CC(O)CCl (stereo unspecified)
inactive: fluorescence, % of fluorescein [1] -0.0185% [at 18.6 µM] | fluorescence, % of fluorescent control [2] -0.008% [at 18.6 µM] | activity change [3] 0.017% [at 18.6 µM] | fluorescence, % of fluorescent control [4] -0.0564% [at 18.6 µM] | fluorescence, % of Rose Bengal [5] 0.0054% [at 18.6 µM] | fluorescence, % of fluorescent control [6] -0.0905% [at 18.6 µM] | Potency [8] | outcome [9]

CNCc1ccccc1
inactive: outcome [1] | outcome [2] | outcome [3] | outcome [4] | outcome [5] | outcome [6] | outcome [7]

CC(C)=CC(C)(C)C
inactive: outcome [1] | outcome [2] | outcome [3] | outcome [4] | outcome [5] | outcome [6] | outcome [7] | Potency [8]

FC(F)(F)c1ccc(Cl)cc1Cl
inactive: outcome [1] | outcome [2] | outcome [3] | outcome [4] | outcome [5] | outcome [6] | Potency [8] | outcome [9]

CC(C)SCc1ccco1
inactive: outcome [1] | outcome [2] | outcome [3] | outcome [4] | outcome [5] | outcome [6] | outcome [7]

C1CCN2C[C@@H]3C[C@@H](CN4CCCC[C@@H]34)[C@H]2C1
inactive: fluorescence, % of fluorescein [1] -0.0731% [at 18.6 µM] | fluorescence, % of fluorescent control [2] 0.0698% [at 18.6 µM] | activity change [3] -0.022% [at 18.6 µM] | fluorescence, % of fluorescent control [4] 0.165% [at 18.6 µM] | fluorescence, % of Rose Bengal [5] -0.0423% [at 18.6 µM] | fluorescence, % of fluorescent control [6] 0.101% [at 18.6 µM] | fluorescence, % of fluorescent control [7] -0.0841% [at 18.6 µM] | Potency [8] | outcome [9]

Cc1ccccc1C(=O)N1CC/C(=N\OS(=O)(=O)O)c2ccc(Cl)cc21
inactive: outcome [1] | outcome [2] | outcome [3] | outcome [4] | outcome [5] | outcome [6] | outcome [7] | Potency [8] | outcome [9]

CCCCCCCCCCCCCCCCI
inactive: fluorescence, % of fluorescein [1] 0.0243% [at 18.6 µM] | fluorescence, % of fluorescent control [2] -0.0222% [at 18.6 µM] | activity change [3] -0.0077% [at 18.6 µM] | fluorescence, % of fluorescent control [4] 0.0155% [at 18.6 µM] | fluorescence, % of Rose Bengal [5] -0.0349% [at 18.6 µM] | fluorescence, % of fluorescent control [6] -0.142% [at 18.6 µM] | fluorescence, % of fluorescent control [7] 0.151% [at 18.6 µM]

CCc1nccnc1C
inactive: outcome [1] | outcome [2] | outcome [3] | outcome [4] | outcome [5] | outcome [6] | Potency [8] | outcome [9]

CC(C)(CO)[C@@H](O)C(=O)NCCCO
inactive: outcome [1] | outcome [2] | outcome [3] | outcome [4] | outcome [5] | outcome [10]

CN(C1CCCCC1)S(=O)(=O)c1ccccc1N
inactive: outcome [1] | outcome [2] | outcome [3] | outcome [4] | outcome [5] | outcome [6] | outcome [7]

CC(=O)OCC(=O)[C@@]1(O)[C@H](OC(C)=O)C[C@H]2[C@@H]3CCC4=CC(=O)C=C[C@]4(C)[C@@]3(F)[C@@H](O)C[C@@]21C
inactive: outcome [1] | outcome [2] | outcome [3] | outcome [4] | outcome [5] | outcome [6] | outcome [7]
active: Potency [8] 134 nM [inconclusive]

NS(=O)(=O)c1cc2c(cc1Cl)NC(C(Cl)Cl)NS2(=O)=O (stereo unspecified)
inactive: fluorescence, % of fluorescein [1] 0.0129% [at 18.6 µM] | fluorescence, % of fluorescent control [2] -0.0271% [at 18.6 µM] | activity change [3] -0.0213% [at 18.6 µM] | fluorescence, % of fluorescent control [4] 0.0566% [at 18.6 µM] | fluorescence, % of Rose Bengal [5] -0.224% [at 18.6 µM] | fluorescence, % of fluorescent control [6] -0.0397% [at 18.6 µM] | fluorescence, % of fluorescent control [7] -0.0034% [at 18.6 µM]

CCCCC(=O)N(C)C
inactive: outcome [1] | outcome [2] | outcome [3] | outcome [4] | outcome [5] | outcome [6] | outcome [7] | Potency [8] | outcome [9]

Source: PubChem BioAssay (Tox21)
